Active and inactive are the calls of the source. The call rests on the fitted dose curve; in most records, active means well fitted activation curve with a large enough effect; inconclusive means small, poorly fitted or top-dose-only effect; inactive means flat fitted curve, though single readings scatter. Peptide text beside a SMILES is read from it.
assay: Confirmation and Secondary Assay for Modulators of Hemoglobin Beta Chain Splicing at IVS2 654 locus (AID 910); settings: HeLa EGFP-654 splicing reporter, GFP fluorescence, 48 h; series mostly up to 46.1 µM;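 further: HeLa cells stably carrying EGFP split by mutant beta-globin IVS2-654 intron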
Source text: NIH Chemical Genomics Center [NCGC] NIH Molecular Libraries Screening Centers Network [MLSCN] MLSCN Grant: 1 X01 MH080684-01 PI Name: Dr. Ryszard Kole NCGC Assay Overview: Modulation of Alternative Splicing as Therapy Abnormal splicing is associated with a number of diseases, including cancer and genetic diseases such as cystic fibrosis, muscular dystrophy and beta-thalassemia. Alteration of disease associated splicing patterns provides a promising target for treatment. […] Mutations in the second intron of the b-globin gene at positions 654 or 705 are clinically relevant and cause mis-splicing which results in an out of frame gene product. […] EGFP-654 HeLa Cells as screen system. HeLa cell lines were stably transfected with a construct in which the EGFP (enhanced green fluorescent protein) cDNA was interrupted by the second intron of the beta-globin gene (IVS2-654). The ISV2 intron contains mutations which cause mis-splicing of EGFP and premature termination of EGFP which results in a nonfluorescent protein product. […] Expression of the transgene was driven by the CMV promoter. We concluded that a low molecular weight compound, which restored correct splicing of intron 2 would also generate functional EGFP protein, resulting in a fluorescent signal. Thus, the HeLa cells that express the EGFP-654 construct can be used for high throughput screening of a chemical library.
NCGC Assay Protocol Summary: Confirmatory Screening. Freshly thawed HeLa EGFP-654 cells were seeded in 5 ul of optimem media (Invitrogen) containing 2 % fetal calf serum (Hyclone) and 1x penicillin/streptomycin (Invitrogen) at a concentration of 500 cells per well in 1536-well plates. Cells were incubated overnight at 37C in 5% CO2. The next day, cells were treated with DMSO, 500 nM antisense ISV2 654 PNA control oligo, or library compound and allowed to grow at 37C in 5% CO2 for 2 days. The PNA oligo blocked the mutation site in the intron and allowed proper (wild type) splicing to occur, resulting in full length EGFP expression and also allowed for optimization of the assay parameters. Plates were read in the Acumen Explorer (TTP Labtech) using 488 nm laser excitation and 500-520 nm emission PMT filter in a 1 x 8 uM capture mode. Fluorescnet objects ranging in size from 5 to 250 uM were measured and the total peak GFP intensity for each well was used for data analysis. Keywords: Thalassemia, beta-thalassemia, beta-globin, EGFP, ISV2 654, ISV2 705, SSO, PNA, antisense, splicing, MLSMR, MLSCN, NIH Roadmap, qHTS, NCGC

Potency, inactive:
CC(=O)OC1C=C[C@]2(C)C(CC(OC(C)=O)[C@@]3(C)C4=CC(=O)OC(c5ccoc5)[C@]4(C)CCC23)C1(C)C (stereo not given in full), [N-]=[N+]=Nc1nc2c(N)ncnc2n1C1OC(CO)C(O)C1O (stereo not given), CN(C)CC/C=C1/c2ccccc2COc2ccccc21, CCCc1cc(OC)c2c(c1)OCO2, CC1(C)OC2CC3C4CCC5=CC(=O)CCC5(C)C4(F)C(O)CC3(C)[C@]2(C(=O)CCl)O1 (stereo not given in full), C=C1C2CC[C@@]3(C)C(c4ccoc4)OC(=O)C[C@@]13OC1CC(=O)C(C)(C)C(CC(=O)OC)[C@]12C (stereo not given in full), COc1cc(O)c(C(=O)O)c(O)c1, COc1ccc2c(c1)OCC(Cc1ccc(OC)c(O)c1)C2=O (stereo not given), COc1c(O)cccc1O, C=C(C)C1Cc2c(ccc(C(=O)O)c2O)O1 (stereo not given), COC(=O)C(O)C1C(C)(C)C(OC(C)=O)C2CC3=C4CC(=O)OC(c5ccoc5)[C@]4(C)CCC3[C@@]1(C)C2=O (stereo not given in full), CC1(C)CC2C1CCC1(C)OC2(C)CCC1O (stereo not given), CC1(C)C(=O)CC[C@@]2(C)C1CC(O)[C@@]1(C)C3=CC(=O)OC(c4ccoc4)[C@]3(C)CCC21 (stereo not given in full), CC1=CC2C(C(C)C)CCC(C)(O)C2CC1 (stereo not given), O=C(/C=C/c1ccccc1)c1ccc(O)cc1O, COc1c(O)cc2c(-c3ccccc3)cc(=O)oc2c1OC, O=c1ccn(C2OC(COP(=O)(O)OP(=O)(O)OP(=O)(O)O)C(O)C2O)c(=O)[nH]1 (stereo not given), C/C1=C/CC(C)(C)/C=C/C/C(C)=C/CC1, CC(=O)N1CCCC1C(=O)O (stereo not given), Nc1ncnc2[nH]c(=O)[nH]c12, O=c1[nH]c(=O)n(C2CC(O)C(CO)O2)cc1F (stereo not given), O=C(O)c1cc2cc(Cl)ccc2[nH]1, COC(=O)C(Cc1ccccc1)NC(=O)C(N)CC(=O)O (stereo not drawn) (H-Asp-Phe-OMe; configuration not given here), COc1ccc(C2CC(=O)c3c(O)cc(O)cc3O2)cc1O (stereo not given), COc1ccc2cc(C(C)CO)ccc2c1 (stereo not given), CC1=C(/C=C/C(C)=C/C=C/C(C)=C/C=C/C=C(C)/C=C/C=C(C)/C=C/C2=C(C)C(=O)C(O)CC2(C)C)C(C)(C)CC(O)C1=O (stereo not given), CC(=O)OC1C[C@@]2(C)C(c3ccoc3)OC(=O)C3O[C@@]32[C@]2(C)C(OC(C)=O)CC3C(C)(C)C(OC(C)=O)CC(OC(C)=O)[C@@]3(C)C12 (stereo not given in full), Nc1nc2c(nc(Br)n2C2OC(CO)C(O)C2O)c(=O)[nH]1 (stereo not given), CC(=O)O[C@](C)(CCC=C(C)C)C1CC=C(C)CC1 (stereo not given in full), COc1cc(OC)c2c(c1Cl)OC1(C2=O)C(O)=CC(=O)CC1C (stereo not given), COc1ccc(/C=C/c2cc(O)cc(O[C@H]3OC(CO)C(O)C(O)C3O)c2)cc1 (stereo not given in full), CC(=O)OC1CC[C@@]2(C)C3CC(=O)[C@]4(C)C(C(C)=O)=CCC4C3CC[C@H]2C1 (stereo not given in full), CC(=O)OC[C@@]1(O)C[C@]23CCC4c5ccoc5CC[C@@]4(C)C2CCC1C3 (stereo not given in full), C[C@@H]1OC(OC2C(OC3CC[C@@]4(C)C5CC=C6C7CC(C)(C)CC[C@@]7(C(=O)O)CCC6(C)C5(C)CCC4[C@]3(C)CO)OCC(O)C2O)C(O)C(O)C1O (stereo not given in full), CC(C)C1COc2cc3oc(=O)ccc3cc2O1 (stereo not given), C=CCSCC=C, COc1cc(O)cc(/C=C/c2ccccc2)c1, CC(C)c1ccc2c(c1)CCC1C(C)(C(N)=O)CCCC21C (stereo not given), CC(=O)OC1CCC2(C)C3=C(CCC2C1(C)C)[C@]1(C)CCC(C(C)CCC=C(C)C)[C@]1(C)CC3 (stereo not given in full), CCNC(=O)CCC(N)C(=O)O (stereo not given)

— PubChem BioAssay (NCATS)
